This is a sample that favours compounds with a hit; in the whole collection about 19% have one here.
IL1B secr inh: inhibitors of inflammasome signaling (IL-1 beta secretion) | THP-1 LPS/ATP IL-1B secretion, AlphaLISA, 16 h; stronger effect = lower value | activity change, % at 57.5 µM | 360,000 tested, 4.7% active | AID 743279; in the data active = activity change below about -50%; inconclusive = mostly about -30% to -49%
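Secreted IL-1B measured by AlphaLISA bead assay after 16 h compound exposure of THP-1 cells; compounds (final up to 57.5 uM) added 1 h before LPS (250 ng/mL) and ATP (1.25 mM) stimulation; lower signal means less secretion.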
DT40 TDP1 CPT: DT40-hTDP1 cell growth loss with CPT; chicken DT40 Tdp1-/-;hTDP1 cells + 20 nM CPT, ATP luminescence, 48 h; Potency, µM (series often up to 46.2 µM), inactives show top-dose activity change, negative = growth inhibition, usual class: inhibitors; 420,000 tested, 12% active; AID 686979; also: potency is read from the fitted curve at half-maximal effect; nearly all actives have a fitted effect of over 55% in size
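Chicken DT40 Tdp1-/- cells stably complemented with human TDP1 were seeded at 400 cells/well in medium containing 20 nM camptothecin, exposed to pin-transferred compounds, and grown at 37 °C for at least 48 hr. Viability was read as ATP luminescence.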
HT1080NT lethal: kills 2HG-producing HT-1080-NT fibrosarcoma cells; HT-1080-NT fibrosarcoma viability, CellTiter-Glo ATP luminescence, 48 h; Potency, µM (top dose mostly 46.1 µM), for the others: top-dose activity, negative = less viability, hits mostly cytotoxic; 360,000 tested, 1.6% active;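 also: NT is the 2HG producing partner of a matched IDH1 knockdown line; potency is read from the fitted curve at half-maximal effect; 0% = DMSO-treated cells and -100% = media-only wells without cells; nearly all actives have a fitted effect of over 55% in size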
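Read-out is CellTiter-Glo luminescence after 10 minutes at room temperature, following 48 hours' compound treatment of HT-1080-NT cells (750 cells/well, RPMI, 5% FBS, 37 degrees C).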
DT40 TDP1 no CPT: qHTS for Inhibitors of human tyrosyl-DNA phosphodiesterase 1 (TDP1): qHTS in cells in absence of CPT. DT40 Tdp1-/- hTDP1 cells, no CPT, ATP luminescence, 48 h. Potency, µM (highest dose often 46.2 µM), for inactives: at the highest dose activity change, negative = growth inhibition, hits mostly inhibitors. 420,000 tested, 15% active; also: potency is read from the fitted curve at half-maximal effect; nearly all actives have a fitted effect of over 55% in size
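Compound effects on proliferation are scored in DT40 Tdp1-/-;hTDP1 cells in the absence of CPT. ATP levels (CellTiter-Glo luminescence) are recorded after a ≥48 hr, 37 °C incubation.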
HT1080 IDH1KD tx: toxicity to HT-1080 IDH1 knockdown cells (counter line) | HT-1080 IDH1 knockdown viability, ATP luminescence, 48 h | Potency, µM (titrated, usually from 46.1 µM), for the others: at the top dose activity, negative = toxicity, hits mostly cytotoxic | AID 686971 | 360,000 tested, 2% active;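 also: potency is read from the fitted curve at half-maximal effect; 0% = DMSO wells and -100% = cell-free medium wells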
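Cytotoxicity counter-line: IDH1KD HT-1080, 48 h, CellTiter-Glo. Curves classed by r2, magnitude and activity.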
* marks the source's active call; other numbers are inactive results; ? = inconclusive; . = no result shown; [ ] = remark or other dose. Unless noted, calls follow the shape of the dose curve; as a rule, active = well fitted curve in the direction sought with a large enough effect; inconclusive = small, poorly fitted or top-dose-only effect, or another doubt; inactive = no such curve, though single readings can be large; an effect the other way counts as inactive or inconclusive. Unless noted, % is scaled to controls: 0 for no effect and ±100 for the full control effect.

SMILES	IL1B secr inh	DT40 TDP1 CPT	HT1080NT lethal	DT40 TDP1 no CPT	HT1080 IDH1KD tx
Cc1ccc(-c2csc(NC(=O)C[n+]3cc(-c4ccccc4)n4c3CCC4)n2)cc1	-87.4*	20.6µM*	-22.9%	18.4µM*	?
CC[C@@H](NCCCn1cnc2c(SC)ncnc21)c1ccccc1	0.4	16.4µM*	-1.1%	?	-29.6%
Cc1ccc(CNC(=O)c2[nH]c(C(F)(F)F)nc2-c2ccccc2)cc1	20.0	?	?	20.6µM*	-21.3%
COc1ccccc1N1CCN(S(=O)(=O)c2cc(C(F)(F)F)cc(C(F)(F)F)c2)CC1	-7.7	-21.5%	-5.4%	?	1.4%
Cc1cc(C)c(NC(=O)C2=COCCO2)c(C)c1	7.5	1.7%	9.5%	-8.0%	15.0%
CCOC(=O)c1c(NC(=O)c2cc3nc(-c4ccc(OC)cc4)cc(C(F)(F)F)n3n2)sc2c1CCC(C)C2 (configuration not stated)	.	-4.0%	.	?	.
COc1ccc(NC(=O)[C@H](C)NC(=O)C2CCN(S(=O)(=O)c3ccc(C)cc3)CC2)cc1	-22.7	4.4%	-1.9%	-6.0%	1.3%
COc1cccc2c(=O)n(CC(=O)Nc3ccc(F)cc3F)ccc12	-12.2	-2.9%	0.6%	-13.0%	5.4%
Cc1ccc(C)c(N2CCN(C(=O)c3ccccc3Br)CC2)c1	?	20.6µM*	-4.5%	16.4µM*	-5.5%
CC1CCc2nc(/C(C#N)=C/c3cccnc3)sc2C1 (configuration not stated)	-22.2	20.6µM*	-3.8%	?	?
O=C(Nc1ccc2nn(-c3ccccc3)nc2c1)c1ccc2c(c1)OCCO2	-7.0	?	-24.7%	7.31µM*	-29.5%
COc1ccc(OC)c(/C=C/c2ccc3ccccc3[n+]2C)c1	.	2µM*	.	2µM*	.
CCOC(=O)c1c(C)c(C(=O)NCCc2ccc(OC)cc2)c(C)n1C	.	12.4%	.	-15.7%	.
Cc1ccc(-c2cc(C(=O)NCCCN3CCOCC3)c3ccc(Cl)c(C)c3n2)cc1	-63.7*	?	-2.3%	?	1.4%
CCOC(=O)c1c(N)sc2c1CCC(C)C2 (configuration not stated)	4.7	-26.1%	9.8%	-3.8%	15.2%
O=C(CCNS(=O)(=O)c1cccc(C(F)(F)F)c1)NCc1ccco1	11.1	-18.8%	2.4%	5.4%	2.7%
COCCC(=O)N1CCCC(CCC(=O)NCc2ccc(F)c(F)c2)C1 (configuration not stated)	-0.4	-19.1%	10.0%	-4.6%	-0.6%
CCC1(c2ccc(F)cc2)NC(=O)N(CC(=O)Nc2cccc(S(=O)(=O)N3CCCCC3)c2)C1=O (configuration not stated)	-3.6	?	-3.6%	?	-4.5%
CC1CCCCN1C(=O)CSc1nc2ccccc2[nH]1 (configuration not stated)	-8.9	3.0%	22.2%	0.3%	22.4%
Cc1cc(C(=O)O)cc(S(=O)(=O)Nc2ccccc2C(=O)NC(C)c2ccccc2)c1C (configuration not stated)	7.9	-11.8%	3.6%	13.0%	11.9%
O=C(c1cccc(Cl)c1)N1CCN(S(=O)(=O)c2ccc(Cl)s2)CC1	?	?	1.3%[9.24 µM]	-10.3%	2.2%
O=C(Nc1cc(Cl)ccc1Cl)c1cc([N+](=O)[O-])cc(Br)c1O	.	1.6%	.	-7.7%	.
COc1cc(/C=C/C(=O)N2CCCCC2=O)cc(OC)c1OC	.	2.99µM*	.	3.76µM*	.
COC(=O)c1ccc2nc(-c3ccccc3)c(Cc3ccccc3C(F)(F)F)n2c1	16.6	0.1%	4.5%	-17.0%	2.6%
COc1cccc(CNC(=O)Cc2ccc(-n3c(=O)[nH]c4ccccc4c3=O)cc2)c1	23.8	4.61µM*	?	3.26µM*	?
SMILES	IL1B secr inh	DT40 TDP1 CPT	HT1080NT lethal	DT40 TDP1 no CPT	HT1080 IDH1KD tx
CSc1ncc2c(=O)[nH]c(-c3ccccc3)nc2n1	-73.9*	1.9%	?	-9.7%	?
CC(=O)Nc1cncc(-c2cccc(C(=O)NCCN(C)C)c2)n1	3.9	-0.3%	7.4%	-13.0%	15.4%
O=C1c2cccnc2C(=O)N1Cc1ccc(S(=O)(=O)N2CCOc3ccc(Cl)cc32)cc1	28.7	-10.0%	-1.1%	21.7%	1.0%
COc1ccc(NC(=O)CN2CCN(Cc3ccc(F)cc3)S2(=O)=O)cc1Cl	.	?	.	20.6µM*	.
CN(C)CCCNC(=S)Nc1ccc(-c2ccccc2)cc1	-6.0	?	20.6µM*	?	?
O=C(Oc1cccc2cccnc12)c1ccc2c(c1)OCCO2	-5.1	0.651µM*	23.1µM*	1.03µM*	?
CCN1C(Nc2ccccc2)=NC[C@@H]1CC(C)C	10.7	0.9%	-8.0%	9.7%	-9.5%
COc1cccc(CNC(=O)c2c(OC)cc(=O)n3c2CCN(C(=O)C2=C(C)OCCO2)CC3)c1	.	6.6%	.	-3.9%	.
C=CCSc1nnc(-c2cnn(-c3ccccc3)c2-n2cccc2)n1C	-16.9	-10.5%	9.6%	-24.8%	5.4%
CC(C)C[C@H](NC(=O)c1nc[nH]c1C(=O)NCc1ccc(CNC(=O)OC(C)(C)C)cc1)C(=O)OCc1ccccc1	-0.2	?	-9.0%	20.6µM*	-1.3%
Cc1ccccc1C1=CCN(c2ncc(NC(=O)c3ccc(Cl)cc3)cc2C(=O)O)CC1	.	?	.	23.1µM*	.
Nc1nc(CN2CCN(c3ccccn3)CC2)nc(Nc2ccc(Cl)cc2)n1	-22.4	?	-31.9%	6.51µM*	-29.9%
O=C(C[n+]1cc(-c2ccc(F)cc2)n2c1CCC2)Nc1nc(-c2ccc(F)cc2)cs1	-11.7	?	4.5%	?	5.7%
Cc1c(C#N)c(N)nc2c3c(sc12)NC(=O)CC3c1ccc(Cl)cc1 (configuration not stated)	28.4	?	20.6µM*	?	16.4µM*
CS(=O)(=O)c1nc(S(=O)(=O)c2ccc(Cl)cc2)c(NCc2ccccn2)s1	?	4.0%	-6.5%	?	-7.1%
COc1ccccc1CNC(=O)c1cc2cc3ccc(Cl)cc3nc2o1	.	10.7%	.	-10.3%	.
O=C1NC[C@H](CCCCN2C[C@H](Cc3ccccc3)N(CC3CCCCC3)C(=O)C2=O)N(CCc2ccccc2)C1=O	-51.4*	-29.0%	22.5%	?	13.8%
Cc1oc(-c2ccccc2Cl)nc1CS(=O)(=O)CC(=O)NCCN1CCOCC1	16.5	-1.8%	5.7%	-9.7%	-1.5%
CC(O)Cc1cn(CC(=O)N2CCN(C(=O)OC(C)(C)C)CC2)nn1 (configuration not stated)	-3.1	4.7%	3.9%	-2.7%	16.2%
CCN(CC)C(=O)c1cccc(-c2csc(C(C)(O)c3cccc(OC)c3)n2)c1 (configuration not stated)	-15.0	18.4µM*	-4.5%	23.1µM*	?
Cc1ccc(C)c(Cn2cc(S(=O)(=O)c3ccc(Cl)cc3)c(=O)c3cc(F)ccc32)c1	.	?	.	25.9µM*	.

Compound activity: PubChem, National Center for Advancing Translational Sciences (NCATS)
